From PubChem BioAssay (EPA / NIEHS)
Several values for one entry are separate records, joined by “and”; a condition that tells them apart may be missing. Identical values can stand only once. Records with an inconclusive call do not appear. More than one record can exist for a structure, and the calls need not agree. Activity calls are given as the source filed them. Rule for the calls, unless noted: active = hit-call score of the fitted dose curve at least 0.9, where 1 is the maximum; inactive = score below 0.9. Peptide text beside a SMILES is read from it.

How the values were obtained:
[1] = CCTE_Shafer_MEA_dev_AB: CCTE's Alamar Blue Assay for Cytotoxicity in the Neural Network Formation Assay, Shafer Lab (AID 2284083; active = hit-call score of the fitted dose curve at least 0.9, where 1 is the maximum;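 note: twelve days of exposure from plating with re-dosing on DIV 5 and 9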)
How it was run: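 Primary rat cortical neurons on PEI-coated 48-well MEA plates, 1.5 x 10^5 cells/well in laminin drop; compound exposure from day 0 of plating for twelve days, renewed at medium changes on DIV 5 and 9. Viability read as resazurin reduction by fluorescence, relative to DMSO.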

[2] = CCTE_Shafer_MEA_dev_mutual_information_norm: CCTE's Neural Network Formation Assay for Mutual Information Normalization, Shafer Lab (AID 2284091);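 for AC50: mutual information between electrodes summarised as area under curve across four recording days; potency is for a decrease in mutual information relative to DMSO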
How it was run: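 Primary rat cortical neurons on PEI-coated 48-well MEA plates, 1.5 x 10^5 cells/well, exposed from day 0 through day 12 with re-dosing at DIV 5 and 9. Mutual information between electrodes recorded days 5, 7, 9, 12; trapezoidal AUC, loss-of-signal fit versus DMSO.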

[3] = CCTE_Shafer_MEA_dev_correlation_coefficient_mean: CCTE's Neural Network Formation Assay for Mean Correlation Coefficient, Shafer Lab (AID 2284093);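 for AC50: well mean pairwise spike train correlation integrated as AUC over recording days 5 to 12; potency fitted for loss of correlation relative to DMSO vehicle wells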
How it was run: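 Spontaneous activity recorded on days 5, 7, 9 and 12 post-plating; pairwise spike correlations are averaged across active electrodes and collapsed to an area-under-curve. Rat cortical cultures are dosed from plating through 12 days, with compound renewed at media changes.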

[4] = UKN2_HCS_IMR90_neural_migration: University of Konstanz (UKN) Leist Lab Neural Crest Cell Migration Assay in human induced IMR90 Pluripotent Stem Cells (UKN2) (AID 2284204); details: actives raise or lower the signal
Procedure: UKN2_HCS_IMR90 is a cell-based, multiplexed-readout assay screening for neural crest cell migration and cell viability that uses IMR90 (neural crest cells differentiated from iPSC), a human embryo cell line, with measurements taken at […] after chemical dosing in a microplate: 96-well plate. UKN2, also known as cMINC, is an assay that uses IMR90 cells (neural crest cells differentiated from iPSC) as a model of neural crest cell migration. 24 hr after cell seeding, cell migration was initiated and proceeded for 24 hr. Then, chemical was applied, and after 24 hr of exposure migration and viability were assessed using high-content imaging of cells stained with calcein-AM and Hoechst H-33342.UKN2_HCS_IMR90_neural_migration is an assay component measured from the UKN2_HCS_IMR90 assay. It is designed to make measurements of neural crest cell migration, a form of morphology reporter, as detected with Fluorescence intensity signals by HCS Fluorescent Imaging.The assay endpoint UKN2_HCS_IMR90_neural_migration was analyzed with bidirectional fitting relative to DMSO as the negative control and baseline of activity. Using a type of morphology reporter, gain or loss-of-signal activity can be used to understand developmental effects. […]
The wells are coated with PLO/laminin/fibronectin. […] Quantification of migration and viability is done by high content imaging analysis.

[5] = IUF_NPC1b_proliferation_BrdU_72hr: Leibniz Research Institute for Environmental Medicine (IUF) 72-hour Neural Progenitor Cell Bromodeoxyuridine (BrdU) Proliferation Assay (NPC1b) (AID 2284207)
How it was run: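 BrdU luminescence ELISA quantified DNA synthesis over the last 16 h of a 72 h exposure, fitted against DMSO. Primary hNPC spheres from gestational week 16-19 cortex grown with EGF/FGF at 37C, pH 7.2-7.6.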

[6] = IUF_NPC1a_proliferation_area_72hr: Leibniz Research Institute for Environmental Medicine (IUF) 72-hour Neural Progenitor Cell Proliferation Area Assay (NPC1a) (AID 2284208)
How it was run: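 Measured in 3D suspension: each well held one primary hNPC sphere grown with EGF and FGF at pH 7.2-7.6. Compound stayed on for 72 h, then area was imaged; spheres lacking growth factors defined reduced proliferation.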

[7] = IUF_NPC1_viability_72hr: Viability Assessment at 72 hours in the Leibniz Research Institute for Environmental Medicine (IUF) Neural Progenitor Cell Proliferation Assay (NPC1) (AID 2284209)
Procedure: IUF_NPC1 is a cell-based, multiplexed assay that uses hNPC, a human primary neural progenitor cells, with measurements taken at 72 hours after chemical dosing in a 96-well plate. Human neural progenitor cells (hNPC) are generated from human fetal brain cortex at gestational week (GW) 16-19. Grown in suspension culture and under proliferative conditions (proliferation media and growth factors), these cells represent neural progenitor cell proliferation. In the NPC1 assay, hNPC's are exposed to the test compound for 72h. Cell proliferation is assessed as an increase in sphere area using automated phase contrast imaging and as incorporation of Bromodeoxyuridine (BrdU) during DNA synthesis using a luminescence-based cell proliferation ELISA. In parallel, the cell viability is assessed using an alamar blue viability assay and the cytotoxicity using a lactate dehydrogenase dependent membrane integrity assay.IUF_NPC1_viability_72hr is one of 4 assay components measured from the IUF_NPC1 assay. It is designed to measure cell viability assessed as mitochondria-dependent reduction of resazurin to resorufin using the alamar blue cell viability assay. Viability is measured as a fluorescence signal (relative fluorescence unit) in a multiplate reader. […]

[8] = CCTE_Mundy_HCI_Cortical_Synap_Neur_Matur_NeuriteSpotCountPerNeuriteLength: CCTE's Synaptogenesis and Neurite Maturation Assay in rat cortical cells for Neurite Spot Count per Neurite Length, Mundy Lab (AID 2284210)
How it was run: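 Rat primary cortical cultures, AraC added at DIV 5 to suppress glia; chemical exposure from DIV 7 to DIV 12. Fixed cells stained for MAP2 and synaptophysin plus Hoechst; synaptophysin puncta per neurite length quantified by high-content imaging, relative to DMSO.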

[9] = CCTE_Mundy_HCI_Cortical_Synap_Neur_Matur_BPCount: CCTE's Synaptogenesis and Neurite Maturation Assay in rat cortical cells for Branch Point Count, Mundy Lab (AID 2284211)
How it was run: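 Branch point number is quantified by automated imaging of fluorescently labelled neurites and synapses in rat primary cortical neurons exposed from DIV 7 to DIV 12. Activity is analysed relative to DMSO negative control.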

[10] = CCTE_Mundy_HCI_Cortical_NOG_NeuriteCount: CCTE's Neurite Outgrowth Assay in rat cortical cells for Neurite Count, Mundy Lab (AID 2284212);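 note: cells fixed about two days after chemical exposure began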
How it was run: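 Neurite number per cell from high-content imaging of betaIII-tubulin immunostaining, with Hoechst nuclear counterstain.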

Row | Compound | outcome [1] | outcome [2] | outcome [3] | outcome [4] | AC50 [5] | outcome [6] | outcome [7] | outcome [8] | outcome [9] | outcome [10] | AC50 [1] | AC50 [2] | AC50 [3] | outcome [5]
1 | CCCCNS(=O)(=O)c1ccccc1 | inactive | inactive | inactive | inactive | 11.9 µM (active) | inactive | inactive | inactive | inactive | inactive | – | – | – | –
2 | Cc1noc(NS(=O)(=O)c2ccc(N)cc2)c1C | inactive | inactive | inactive | – | – | – | – | inactive | inactive | inactive | – | – | – | –
3 | C[N+](C)(C)CCCNS(=O)(=O)C(F)(F)C(F)(F)C(F)(F)C(F)(F)C(F)(F)C(F)(F)C(F)(F)C(F)(F)F | – | – | inactive | – | – | – | – | – | – | – | 15 µM (active) and 7.64 µM (active) | 906 nM (active) and 914 nM (active) | 4.2 µM (active) | –
4 | Cc1c(C(=O)c2c[nH]n(C)c2=O)ccc(S(C)(=O)=O)c1C1=NOCC1 | inactive | inactive | inactive | – | – | inactive | inactive | inactive | inactive | inactive | – | – | – | inactive
5 | COC(=O)[C@H](Cc1ccccc1)NC(=O)[C@@H](N)CC(=O)O (H-Asp-Phe-OMe) | inactive | inactive | inactive | – | – | – | – | inactive | inactive | inactive | – | – | – | –
